This assay addresses Neurogenic locus notch homolog protein 3 (Homo sapiens) (UniProt Q9UM47). Kind of assay: small molecules binding NOTCH3 protein – biochemical, 635/667 nm fluorescence, primary screen (AID 1096). The note with it: small-molecule microarray, 635 nm fluorescence, higher = more signal.
Sequence of Neurogenic locus notch homolog protein 3 (Homo sapiens) (Q9UM47 whole entry, looked up): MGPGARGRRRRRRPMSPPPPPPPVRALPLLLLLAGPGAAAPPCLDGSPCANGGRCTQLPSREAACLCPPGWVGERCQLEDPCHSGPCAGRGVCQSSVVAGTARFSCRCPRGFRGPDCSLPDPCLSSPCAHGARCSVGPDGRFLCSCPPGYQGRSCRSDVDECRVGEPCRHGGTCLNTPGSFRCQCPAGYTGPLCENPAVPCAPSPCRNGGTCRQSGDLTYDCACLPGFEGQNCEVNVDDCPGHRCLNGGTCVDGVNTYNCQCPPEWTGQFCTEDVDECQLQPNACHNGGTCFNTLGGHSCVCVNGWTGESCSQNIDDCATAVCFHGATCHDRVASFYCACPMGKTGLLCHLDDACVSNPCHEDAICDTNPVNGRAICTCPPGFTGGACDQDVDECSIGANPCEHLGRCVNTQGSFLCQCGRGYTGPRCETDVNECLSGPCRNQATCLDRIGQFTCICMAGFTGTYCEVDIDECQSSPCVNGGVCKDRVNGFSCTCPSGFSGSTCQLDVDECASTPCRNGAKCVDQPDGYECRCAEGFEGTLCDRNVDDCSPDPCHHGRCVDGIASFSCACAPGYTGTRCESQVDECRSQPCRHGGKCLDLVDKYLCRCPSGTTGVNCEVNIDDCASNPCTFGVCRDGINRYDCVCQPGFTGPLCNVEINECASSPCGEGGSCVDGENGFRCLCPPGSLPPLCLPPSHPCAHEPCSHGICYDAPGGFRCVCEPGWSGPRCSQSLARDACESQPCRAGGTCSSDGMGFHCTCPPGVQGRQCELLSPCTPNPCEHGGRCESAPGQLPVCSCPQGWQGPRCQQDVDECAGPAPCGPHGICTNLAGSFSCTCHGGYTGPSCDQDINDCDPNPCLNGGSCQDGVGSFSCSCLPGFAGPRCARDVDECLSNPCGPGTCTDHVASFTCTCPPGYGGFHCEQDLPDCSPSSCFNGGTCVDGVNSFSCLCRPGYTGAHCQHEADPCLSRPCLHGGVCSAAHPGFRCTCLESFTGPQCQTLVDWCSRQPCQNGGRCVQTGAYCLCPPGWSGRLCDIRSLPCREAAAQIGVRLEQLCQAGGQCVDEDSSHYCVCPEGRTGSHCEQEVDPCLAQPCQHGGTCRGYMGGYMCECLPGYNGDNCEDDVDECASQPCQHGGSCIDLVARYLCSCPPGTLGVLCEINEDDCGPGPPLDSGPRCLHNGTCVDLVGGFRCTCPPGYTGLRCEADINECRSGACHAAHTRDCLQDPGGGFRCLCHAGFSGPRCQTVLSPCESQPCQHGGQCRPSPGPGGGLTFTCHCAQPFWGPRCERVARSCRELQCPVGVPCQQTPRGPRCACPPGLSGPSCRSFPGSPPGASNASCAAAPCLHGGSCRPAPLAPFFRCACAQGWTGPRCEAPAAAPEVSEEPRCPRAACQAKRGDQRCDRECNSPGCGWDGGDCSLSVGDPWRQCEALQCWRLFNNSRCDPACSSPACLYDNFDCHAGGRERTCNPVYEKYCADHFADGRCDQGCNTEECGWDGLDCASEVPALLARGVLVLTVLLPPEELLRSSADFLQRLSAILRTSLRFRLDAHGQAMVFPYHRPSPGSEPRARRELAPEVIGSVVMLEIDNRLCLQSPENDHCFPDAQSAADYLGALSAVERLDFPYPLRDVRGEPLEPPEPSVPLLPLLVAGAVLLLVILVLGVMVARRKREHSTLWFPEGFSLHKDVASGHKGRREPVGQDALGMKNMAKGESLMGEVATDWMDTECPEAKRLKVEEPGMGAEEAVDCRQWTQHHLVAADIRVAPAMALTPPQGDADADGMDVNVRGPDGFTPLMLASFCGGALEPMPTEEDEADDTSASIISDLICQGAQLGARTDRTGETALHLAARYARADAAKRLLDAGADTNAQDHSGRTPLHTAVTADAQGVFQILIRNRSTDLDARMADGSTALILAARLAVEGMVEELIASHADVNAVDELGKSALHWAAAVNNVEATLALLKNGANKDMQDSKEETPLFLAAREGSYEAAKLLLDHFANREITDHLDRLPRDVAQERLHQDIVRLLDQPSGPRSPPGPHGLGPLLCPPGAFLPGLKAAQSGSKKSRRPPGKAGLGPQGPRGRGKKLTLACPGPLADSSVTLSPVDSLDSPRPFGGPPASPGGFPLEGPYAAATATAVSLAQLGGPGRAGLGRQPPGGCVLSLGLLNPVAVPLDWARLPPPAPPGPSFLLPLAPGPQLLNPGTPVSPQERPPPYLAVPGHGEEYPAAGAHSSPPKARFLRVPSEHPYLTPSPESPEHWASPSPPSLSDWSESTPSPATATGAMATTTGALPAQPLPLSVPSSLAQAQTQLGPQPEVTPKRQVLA
The compound `C#CCCCON=C1[C@H]2CCn3c(=O)n(C)c(=O)n3[C@H]2[C@H](O)[C@@H]2O[C@H]12` yielded a composite z-score of 0.891.

`CCCCC#C[C@@H]1C=C[C@H](OC(C)=O)[C@@H](COC(C)=O)O1` yielded a composite z-score of 0.848. As to `CO[C@@H]1COC(=O)[C@@H](C)COC(=O)[C@@H](C)NC(=O)CC=C[C@@H]1C`, the composite z-score was -0.0403.

`Cc1ccc(S(=O)(=O)OC[C@H]2CN3[C@H](c4ccc(Br)cc4)[C@@H](C)CC[C@H]3C(=O)O2)cc1` came in with a composite z-score of 0.323. In the case of `COc1ccc(COC(=O)NN=C2C[C@@H](O)[C@@H](O)[C@@H]3[C@@H]4C(=O)N(c5cccc(Oc6ccccc6)c5)C(=O)[C@@H]4CC[C@@H]23)cc1`, the composite z-score is -0.732. As for `O=C1C2=CC[C@H]3C(=O)N(c4cccc(Oc5ccccc5)c4)C(=O)[C@H]3[C@H]2[C@H](O)[C@@H]2O[C@H]12`, the composite z-score stood at 0.92. `CC(CCN1CCCCc2nc(C)c(C)cc21)=NO[C@H](C)c1cn([C@H](CO)Cc2ccccc2)nn1` returned a composite z-score of 0.108. In the case of `CO[C@@H]1COC(=O)[C@H](CCSC)NC(=O)CC=C[C@@H](C)COC(=O)CCC[C@H]1C`, the composite z-score is 0.249. On to `CC(CCN1CCCc2nc(C)c(C)cc21)=NO[C@@H](C)c1cc(-c2c(C)cc(C)cc2C)no1`, for which the composite z-score is 0.635. For `CO[C@@H]1COC(=O)[C@@H](C)NC(=O)CC=C[C@@H](C)[C@H](NS(=O)(=O)c2ccc(C)cc2)COC(=O)[C@H](C)NC(=O)CC=C[C@H]1C`, the composite z-score stood at 0.225.

As for `CCN1C(=O)[C@H]2[C@H]3[C@H](O)[C@H](O)CC(=NOC[C@H]4O[C@H](c5ccccc5)C=C[C@@H]4Oc4ccc(OC)cc4)[C@@H]3CC[C@H]2C1=O`, the composite z-score was determined as 1.11. Take `CCOC(=O)[C@H](CC(C)C)NC(=O)CCC1CC(OC(=O)NCc2cccc3ccccc23)CC2(CCCC(COC(=O)NCC3CCCCC3)O2)O1` (stereo partly specified): the composite z-score was 0.818. To `CC(C)CCN1CCc2nc(COc3ccccc3)c3c(c2C1)CO[C@@H](C)C3` belongs -0.149; to `COC(=O)CC=C[C@@H](C)[C@@H](C=NO[C@H](C)c1cn([C@H](CO)Cc2ccccc2)nn1)OC`, 0.614; to `CON=C(C)CCC(=O)OC[C@H]1O[C@H](c2ccccc2)C=C[C@@H]1Oc1ccc(OC)cc1`, -0.0061. With `CCOC(=O)NN=C1C[C@@H](O)[C@@H](O)[C@@H]2[C@@H]3C(=O)N(c4cccc(Oc5ccccc5)c4)C(=O)[C@@H]3CC[C@@H]12`, the composite z-score is -0.362. The compound `CCN1C(=O)[C@H]2[C@H]3[C@H](O)[C@H](O)CC(=NO[C@@H](C)c4cn([C@H](CO)Cc5ccccc5)nn4)[C@@H]3CC[C@H]2C1=O` displayed a composite z-score of 0.988. For the compound `COC(=O)CC=C[C@@H](C)[C@@H]1C=C[C@H](O)[C@@H](CO)O1`, the composite z-score turned out to be 0.601. In the case of `C[C@@H](ON=C1[C@H]2CCn3c(=O)n(-c4ccccc4)c(=O)n3[C@H]2[C@H](O)[C@@H]2O[C@H]12)c1cn([C@@H]2COC[C@H]2O)nn1` it was 0.72; in that of `CC(CCC(=O)OC[C@H]1O[C@H](C#Cc2ccccc2)C=C[C@@H]1Oc1ccc(C)cc1)=NO[C@H](C)c1cn([C@H](CO)Cc2ccccc2)nn1`, 0.695; in that of `C#CCCCON=C1C[C@@H](O)[C@@H](O)[C@@H]2[C@@H]3C(=O)N(C(C)(C)C)C(=O)[C@@H]3CC[C@H]12`, -0.326.

For the compound `COc1ccc(COC(=O)NN=C2C[C@@H](O)[C@@H](O)[C@@H]3[C@@H]4C(=O)N(C5CCCCC5)C(=O)[C@@H]4CC[C@H]23)cc1`, the composite z-score is -1.19. `COC(=O)CC=C[C@H](C)[C@@H](OCc1cccc(Br)c1)[C@@H](C)[C@H](OC)C1CCCCC1`: the composite z-score is -1.

With `Cc1ccc(S(=O)(=O)N[C@@H]2COC(=O)[C@@H](C)COC(=O)CC=C[C@H]2C)cc1`, the composite z-score stood at 0.702. `O=C1[C@H]2[C@H]3[C@H](O)[C@H](O)CC(=NO[C@@H]4O[C@H](CO)[C@@H](O)[C@H](O)[C@H]4O)[C@H]3CC[C@H]2C(=O)N1c1cccc(Oc2ccccc2)c1` yielded a composite z-score of 0.861.

The compound `CCC1=NOC(CCC2CC(OC(=O)NCc3cccc4c3OCO4)CC3(CCCC(COC(=O)NCCc4ccccc4OC)O3)O2)C1` (stereo unspecified) displayed a composite z-score of 0.53.

As for `CCOC(=O)[C@H](CC(C)C)NC(=O)CCC1CC(OC(=O)NCc2cccc3ccccc23)CC2(CCCC(COC(=O)NCCOc3ccccc3)O2)O1` (stereo partly specified), the composite z-score amounted to 0.859. In the case of `O=c1n(Cc2cc3c(cc2Cl)OCO3)c(=O)n2n1CC[C@@H]1C(=NOCc3ccccc3)[C@H]3O[C@H]3[C@@H](O)[C@@H]12`, the composite z-score is 0.68.

Regarding `COC(=O)[C@@H]1CC[C@H](C)[C@@H](c2ccc(C)cc2)N1C(=O)c1ccc(C=NO[C@@H](C)c2cn([C@H](CO)Cc3ccccc3)nn2)cc1`, the composite z-score was found to be 1.1. Compound `CC(C)=CCCC(C)=CCON=C1C[C@@H](O)[C@@H](O)[C@@H]2[C@@H]3C(=O)N(Cc4ccccc4)C(=O)[C@@H]3CC[C@H]12` yielded a composite z-score of 0.811. In the case of `CC(C)C[C@H](NC(=O)CCC1CC(OC(=O)NCc2cccc3ccccc23)CC2(CCCC(COC(=O)NCc3ccccc3)O2)O1)C(=O)NCC(c1ccccc1)c1ccccc1` (stereo partly specified) it was 1.09. As to `CC(C)CON=C1C[C@@H](O)[C@@H](O)[C@@H]2[C@@H]3C(=O)N(C4CCCCC4)C(=O)[C@@H]3CC[C@@H]12`, the composite z-score is -0.519. `C[C@@H](c1ccccc1)N1C(=O)[C@H]2[C@H]3[C@H](O)[C@H](O)CC(=NO[C@@H]4O[C@H](CO)[C@@H](O)[C@H](O)[C@H]4O)[C@H]3CC[C@H]2C1=O` gave a composite z-score of 0.675.

As to `COC(=O)[C@@H]1CC[C@H](C)[C@@H](c2ccc(C)cc2)N1C(=O)c1ccc(C=NOC[C@@H](C)[C@H](OCc2ccccc2)C(C)C)cc1`, the composite z-score worked out at 1.09. On to `C[C@@H](c1ccccc1)N1C(=O)[C@H]2[C@H]3[C@H](O)[C@H](O)CC(=NOCc4ccccc4)[C@H]3CC[C@H]2C1=O`, for which the composite z-score was found to be 0.354. To `COC(=O)CC=C[C@@H](C)[C@@H](C=NOCC[C@@H]1C=C[C@H](OC(C)=O)[C@@H](COC(C)=O)O1)OC` belongs 0.308.

The values are drawn from PubChem BioAssay.
